From PubChem BioAssay
Unmarked numbers belong to inactive results. For part of these data: Measured potencies and affinities stand elsewhere. The source made the active and inactive calls. Unless noted, how the calls were made is not given here.

Key:
[1] = antimalarial activity against Dd2 strain (AID 2302;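 active means growth inhibition above 50% at the single 2 µM test dose, taken to imply half-maximal potency below 2 µM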;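 further: 0% = DMSO untreated growth and 100% = chloroquine plus artemisinin killed control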); details: P. falciparum Dd2 in RBCs, LDH growth readout, 72 h; at 2 µM; hits give high values
[2] = human hepatoma cell viability loss – ATP luminescence, cytotoxicity control for P. falciparum antimalarial project, primary screen (AID 2303;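 active means inhibition above 50%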;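 further: 0% = DMSO wells and 100% = digitonin-killed cells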); details: HepG2 viability, 24-48 h, at 10 µM, hits give high values
[3] = target: L-lactate dehydrogenase (Plasmodium falciparum (isolate CDC / Honduras)) (UniProt Q27743); assay: PfLDH activity inhibition – cell lysate, 3D7 strain, counter-screen for P. falciparum growth inhibition project (AID 2304);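 further: 0% = vehicle and 100% = reference inhibitor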; details: P. falciparum 3D7 crude extract, LDH APAD/NBT absorbance; at 2 µM; hits give high values
L-lactate dehydrogenase (Plasmodium falciparum (isolate CDC / Honduras)), sequence (Q27743 whole entry, looked up): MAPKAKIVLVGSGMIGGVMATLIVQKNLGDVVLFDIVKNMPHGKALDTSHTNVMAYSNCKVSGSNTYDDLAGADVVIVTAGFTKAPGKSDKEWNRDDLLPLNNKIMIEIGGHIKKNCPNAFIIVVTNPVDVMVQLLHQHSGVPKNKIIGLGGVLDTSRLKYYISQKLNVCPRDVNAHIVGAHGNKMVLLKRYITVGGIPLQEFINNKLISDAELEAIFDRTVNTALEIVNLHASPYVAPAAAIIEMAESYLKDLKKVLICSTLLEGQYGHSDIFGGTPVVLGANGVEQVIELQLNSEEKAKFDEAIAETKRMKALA

[4] = inhibition of 3D7 malaria parasite growth – strain 3D7 (AID 2306);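 further: 0% = DMSO wells and 100% = chloroquine plus artemisinin control wells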; details: P. falciparum 3D7 erythrocytic growth, LDH absorbance, 72 h; at 2 µM; hits give high values
[5] = target: Calcium-dependent protein kinase 1 (Plasmodium falciparum (isolate 3D7)) (UniProt P62344); assay: PfCDPK1 kinase inhibitors, biochemical, TCAMS library (AID 1159585; cut-off not given, nearly all actives have IC50 up to about 0.98 µM;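 further: inhibitors leave more ATP so luminescence rises with inhibition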); details: recombinant PfCDPK1, Kinase-Glo ATP depletion luminescence
Calcium-dependent protein kinase 1 (Plasmodium falciparum (isolate 3D7)), sequence (P62344 whole entry, looked up): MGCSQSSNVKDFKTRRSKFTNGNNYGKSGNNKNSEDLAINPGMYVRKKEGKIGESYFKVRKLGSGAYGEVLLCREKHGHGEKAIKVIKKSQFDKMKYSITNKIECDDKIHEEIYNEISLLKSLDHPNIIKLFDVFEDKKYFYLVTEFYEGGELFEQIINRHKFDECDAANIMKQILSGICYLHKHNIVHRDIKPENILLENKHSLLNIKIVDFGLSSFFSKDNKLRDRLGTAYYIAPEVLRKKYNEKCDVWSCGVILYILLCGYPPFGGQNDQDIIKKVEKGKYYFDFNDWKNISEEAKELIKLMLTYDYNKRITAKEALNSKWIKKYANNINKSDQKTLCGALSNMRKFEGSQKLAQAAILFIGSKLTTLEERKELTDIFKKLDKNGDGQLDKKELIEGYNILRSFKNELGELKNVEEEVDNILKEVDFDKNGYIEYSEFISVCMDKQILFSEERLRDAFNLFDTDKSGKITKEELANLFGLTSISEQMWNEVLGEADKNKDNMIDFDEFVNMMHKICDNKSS

[6] = target: Plasmodium falciparum protein kinase 6 (PK6, PF3D7_1337100) (UniProt Q8IDW1); assay: PfPK6 kinase inhibitors, biochemical, TCAMS library (AID 1159586); details: recombinant PfPK6, Kinase-Glo ATP depletion luminescence
Plasmodium falciparum protein kinase 6 (PK6, PF3D7_1337100), sequence (Q8IDW1 1-305): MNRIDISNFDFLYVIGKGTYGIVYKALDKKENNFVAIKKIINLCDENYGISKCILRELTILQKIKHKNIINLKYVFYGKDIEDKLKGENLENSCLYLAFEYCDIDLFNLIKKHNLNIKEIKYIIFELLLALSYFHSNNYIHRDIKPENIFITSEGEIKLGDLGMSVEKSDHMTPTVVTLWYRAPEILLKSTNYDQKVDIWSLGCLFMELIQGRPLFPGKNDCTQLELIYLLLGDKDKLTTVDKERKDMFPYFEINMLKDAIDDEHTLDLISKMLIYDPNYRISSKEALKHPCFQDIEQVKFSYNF

[7] = target: Protein kinase 7 (PK7), Plasmodium falciparum 3D7 (PF3D7_0213400) (UniProt Q7YTF7); assay: inhibition of Plasmodium PK7 catalytic activity – biochemical, TCAMS antimalarial set, Kinase-Glo luminescence (AID 1159587); details: recombinant PfPK7, Kinase-Glo ATP depletion luminescence
Protein kinase 7 (PK7), Plasmodium falciparum 3D7 (PF3D7_0213400), sequence (Q7YTF7 1-343): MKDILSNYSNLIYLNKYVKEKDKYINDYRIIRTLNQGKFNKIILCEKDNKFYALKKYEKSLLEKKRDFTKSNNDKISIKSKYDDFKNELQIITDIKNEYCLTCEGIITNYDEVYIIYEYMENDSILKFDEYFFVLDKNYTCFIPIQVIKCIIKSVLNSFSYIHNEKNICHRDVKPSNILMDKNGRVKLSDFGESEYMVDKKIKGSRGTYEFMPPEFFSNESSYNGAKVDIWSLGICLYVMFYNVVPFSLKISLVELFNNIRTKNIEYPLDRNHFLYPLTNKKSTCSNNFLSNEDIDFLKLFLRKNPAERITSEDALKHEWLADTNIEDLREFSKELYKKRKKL

[8] = target: Calcium-dependent protein kinase 4 (Plasmodium falciparum (isolate 3D7)) (UniProt Q8IBS5); assay: PfCDPK4 kinase inhibitors, biochemical, TCAMS library (AID 1159588; cut-off not given, nearly all actives have IC50 up to about 0.91 µM); details: recombinant PfCDPK4, Kinase-Glo ATP depletion luminescence
Calcium-dependent protein kinase 4 (Plasmodium falciparum (isolate 3D7)), sequence (Q8IBS5 whole entry, looked up): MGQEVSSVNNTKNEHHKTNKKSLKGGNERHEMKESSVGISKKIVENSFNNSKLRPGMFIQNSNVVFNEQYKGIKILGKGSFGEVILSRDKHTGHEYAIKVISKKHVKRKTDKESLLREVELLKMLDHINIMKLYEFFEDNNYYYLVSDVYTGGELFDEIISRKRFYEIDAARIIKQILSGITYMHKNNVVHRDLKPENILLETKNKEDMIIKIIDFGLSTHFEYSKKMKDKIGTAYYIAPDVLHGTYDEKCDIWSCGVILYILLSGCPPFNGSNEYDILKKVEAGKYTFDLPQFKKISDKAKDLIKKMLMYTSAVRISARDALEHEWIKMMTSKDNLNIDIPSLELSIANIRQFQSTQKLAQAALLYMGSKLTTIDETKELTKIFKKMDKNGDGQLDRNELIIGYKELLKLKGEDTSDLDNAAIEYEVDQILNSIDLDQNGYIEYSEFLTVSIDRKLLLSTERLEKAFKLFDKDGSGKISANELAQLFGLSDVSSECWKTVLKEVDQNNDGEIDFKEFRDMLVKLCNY

Row | Structure (SMILES) | growth inhibition [1] | inhibition [2] | inhibition [3] | growth inhibition [4] | outcome [5] | outcome [6] | outcome [7] | outcome [8]
1 | O=C(Nc1cccc(CN2CCN(Cc3cccc(O)c3)CC2)c1)c1cc2ccccc2s1 | 54% (active) | 13% | 0% | 86% (active) | inactive | inactive | inactive | inactive
2 | COc1ccc2ncc(F)c(CCN3C[C@H](CNCc4ccc(F)cc4)[C@H](O)C3)c2n1 | 21% | 38% | -1% | 93% (active) | inactive | inactive | inactive | inactive
3 | CC(C)NCc1cccc(-c2cccc(-c3nc4ccc(F)cc4[nH]3)c2)c1 | 85% (active) | 20% | 2% | 101% (active) | inactive | inactive | inactive | inactive
4 | CC(=O)Nc1nc(C(=O)Nc2cccc(-c3cccc(-c4nc5ccc(F)cc5[nH]4)c3)c2)cs1 | 100% (active) | 39% | -2% | 101% (active) | inactive | inactive | inactive | inactive
5 | CCC1(C)N=C(N)N=C(N)N1c1ccccc1 (configuration not stated) | -2% | 6% | 0% | 98% (active) | inactive | inactive | inactive | inactive
6 | CC(C)c1ccc(CN2CCCCC(NC(=O)c3cc(-c4cccc(F)c4)cs3)C2)cc1 (configuration not stated) | 13% | 6% | 1% | 94% (active) | inactive | inactive | inactive | inactive
7 | CN(C)CCCOc1ccc(CN2CC[C@H](NC(=O)c3ccc(Cl)c(Cl)c3)C2)cc1Br | 34% | 11% | -2% | 101% (active) | inactive | inactive | inactive | inactive
8 | COc1ccc2ncc(F)c(CCN3CCC(NCc4cc(F)c5c(c4)OCCO5)CC3)c2n1 | 67% (active) | 15% | -5% | 100% (active) | inactive | inactive | inactive | inactive
9 | CC1(C)CCCN(c2ncc(-c3cccc(CNCc4ccccc4O)c3)cn2)C1 | 82% (active) | 35% | -4% | 96% (active) | inactive | inactive | inactive | inactive
10 | O=C(Cn1cc(C(F)(F)F)cc(Cl)c1=O)N1CCN(S(=O)(=O)c2ccc(Cl)cc2)CC1 | 69% (active) | 14% | 0% | 99% (active) | inactive | inactive | inactive | inactive
11 | O=C(O[C@@H]1CN[C@H](C#Cc2cc3ncnc(Nc4ccc5c(cnn5Cc5cccc(F)c5)c4)c3s2)C1)N1CCCC1 | 56% (active) | 9% | -3% | 86% (active) | inactive | inactive | inactive | inactive
12 | COc1ccc(-c2cc(Nc3nc(-c4cccc(Cl)c4)nc4ccccc34)ccn2)cc1 | 17% | 3% | -2% | 100% (active) | inactive | inactive | inactive | inactive
13 | CC1CN(Cc2ccc(C#N)cc2)CCN1c1ccc(NC(=O)c2cccs2)cc1 (configuration not stated) | 89% (active) | 8% | 2% | 93% (active) | inactive | inactive | inactive | inactive
14 | C=CCOC(=O)N1CCC(CNCc2ccc(-c3ccc(-c4nc5ccccc5[nH]4)s3)cc2)C1 (configuration not stated) | 76% (active) | 29% | -2% | 101% (active) | inactive | inactive | inactive | inactive
15 | CCCc1ccc(S(=O)(=O)NC2CCN(c3ccnc(Nc4ccc(OC)cc4)n3)C2)cc1 (configuration not stated) | 45% | 42% | 0% | 89% (active) | inactive | inactive | inactive | inactive
16 | COC(=O)CCCCOc1cc(Cc2cnc(N)nc2N)cc(OC)c1OC | -1% | -10% | -3% | 97% (active) | inactive | inactive | inactive | inactive
17 | N#Cc1ccc2c(c1)CN(CCCCNC(=O)c1ccc(-c3ccccc3)cc1)CC2 | 10% | -9% | -1% | 96% (active) | inactive | inactive | inactive | inactive
18 | Cc1cccc2[nH]c(-c3ccc(-c4cccc(NC(=O)Nc5ccc(Cl)c(Cl)c5)c4)s3)nc12 | 36% | 46% | -1% | 101% (active) | inactive | inactive | inactive | inactive
19 | COc1ccc2ncc(C#N)c(CCN3CCC(NCc4cnc5c(c4)OCCO5)CC3)c2n1 | 24% | 3% | -3% | 91% (active) | inactive | inactive | inactive | inactive
20 | CNC(=O)c1cnc(Nc2ccc(OCC(O)CN(C)C)cc2)nc1Nc1cccc(OC)c1 (configuration not stated) | 97% (active) | 31% | 1% | 103% (active) | inactive | inactive | inactive | inactive

Row | Structure (SMILES) | growth inhibition [1] | inhibition [2] | inhibition [3] | growth inhibition [4] | outcome [5] | outcome [6] | outcome [7] | outcome [8]
21 | O=C(Cc1ccc(NC(=O)c2ccc(O)c(-c3ccc(Cl)c(Cl)c3)c2)cc1)NCCc1ccc(Cl)c(Cl)c1 | 88% (active) | -6% | 2% | 99% (active) | inactive | inactive | inactive | inactive
22 | COc1cc(Cc2cnc(N)nc2N)ccc1OCc1cccc(Oc2ccccc2)c1 | 21% | 18% | 0% | 84% (active) | inactive | inactive | inactive | inactive
23 | CCCCCC(=O)NCC(NCCCNc1cc(=O)c2ccccc2[nH]1)c1cc(Br)cc(Br)c1 (configuration not stated) | 66% (active) | -1% | -8% | 96% (active) | inactive | inactive | inactive | inactive
24 | O[C@@H](c1cccc(OCc2ccccc2)c1)[C@@H]1CN(CCc2ccccc2)CC[C@@]1(O)c1ccccc1 | 98% (active) | 7% | -4% | 98% (active) | inactive | inactive | inactive | inactive
25 | CCn1ncc2c(N3CCCC3=O)cc(C(=O)N[C@@H](Cc3ccccc3)[C@H](O)CNC(C)(C)c3cccc(OC)c3)cc21 | 97% (active) | 6% | 0% | 98% (active) | inactive | inactive | inactive | inactive
26 | CCCc1cc(=O)[nH]c(-n2nc(C)cc2NC(=O)C(CC)c2ccccc2)n1 (configuration not stated) | 63% (active) | 41% | -2% | 94% (active) | inactive | inactive | inactive | inactive
27 | O=C(Nc1nc2ccc(Cl)cc2s1)c1csnn1 | 99% (active) | 15% | 3% | 96% (active) | inactive | inactive | inactive | inactive
28 | O=C(Cn1c(CCc2cccc(F)c2F)cc(=O)c2ccccc21)N(Cc1ccc(-c2ccc(C(F)(F)F)cc2)cc1)C1CCN(CCO)CC1 | 84% (active) | 82% (active) | 0% | 91% (active) | inactive | inactive | inactive | inactive
29 | O=c1[nH]c2c(cc1CNC1CCCCC1)c(-c1ccc(F)cc1)nn2-c1ccccc1 | 88% (active) | 8% | 6% | 99% (active) | inactive | inactive | inactive | inactive
30 | COc1ccc(N2C(N)=NC(N)=NC2(C)C)cc1OC | -4% | 13% | -2% | 95% (active) | inactive | inactive | inactive | inactive
31 | COc1cc(C=NNc2cc(C)nc3ccccc23)cc(OC)c1OC | 95% (active) | 5% | -1% | 102% (active) | inactive | inactive | inactive | inactive
32 | OCc1ccc2nc3c(cc2c1)-c1cccc2cccc-3c12 | -1% | 16% | 4% | 96% (active) | inactive | inactive | inactive | inactive
33 | CC(=O)Nc1cc(C(=O)Nc2cccc(-c3cccc(-c4nc5c(C)cccc5[nH]4)c3)c2)ccc1C | 62% (active) | 25% | 1% | 100% (active) | inactive | inactive | inactive | inactive
34 | O=C(Nc1cccc(C(F)(F)F)c1)c1ccc(S(=O)(=O)NCC2CCCN2CC2CCCCC2)cc1 (configuration not stated) | 3% | 14% | -5% | 98% (active) | inactive | inactive | inactive | inactive
35 | Cc1cc(NN=Cc2ccccc2F)c2cccc(C)c2n1 | 14% | 7% | -2% | 102% (active) | inactive | inactive | inactive | inactive
36 | O=C(/C=C/c1ccc(Cl)c(Cl)c1)N1CCC(CN2CCC(c3c[nH]c4ncccc34)CC2)CC1 | 20% | 38% | -1% | 84% (active) | inactive | inactive | inactive | inactive
37 | Cc1ccc2nc(C)cc(NN=Cc3ccccc3[N+](=O)[O-])c2c1 | 100% (active) | 5% | -1% | 102% (active) | inactive | inactive | inactive | inactive
38 | Cc1ccc(C(C)C)cc1CON1C(N)=NC(N)=NC1(C)C | 92% (active) | 66% (active) | -3% | 94% (active) | inactive | inactive | inactive | inactive
39 | Cc1nc2ccc(F)cc2n1C1CCN(C(=O)Cc2ccc(F)c(F)c2)CC1 | 99% (active) | 2% | 0% | 100% (active) | inactive | inactive | inactive | inactive
